Compound activity as filed in PubChem BioAssay.
The list is not random: actives were taken first. Their share in the collection is about 1.5%.
MEX-5 binding = MEX-5 zinc finger RNA-binding disruptors – biochemical, C. elegans, fluorescence polarization, MLPCN library, primary screen; Zinc finger protein mex-5 (Caenorhabditis elegans), Q9XUB2; MEX-5/FITC-TCR2 RNA binding; active compounds read low; activity score (negative = inhibition of binding), % at 10 µM; actives 0.38% (n = 300,000);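 active = inhibition past about -25% in most replicates, and total fluorescence under double the plate's negative control median, limit read from the data; inconclusive = replicates evenly split on the limit, or fluorescence at least double controls; inactive = too little inhibition in most replicates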
GLD-1 RNA inh = GLD-1/TGE RNA complex disruptors, primary screen, biochemical, fluorescence polarization | inhibition, % at 5.96 µM | actives 0.44% (n = 320,000) | purified GLD-1 + fluorescein TGE RNA | Female germline-specific tumor suppressor gld-1 (Caenorhabditis elegans), Q17339 | AID 2280, 2010;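 active = percent inhibition above a per-plate cutoff, the plate mean of test compounds plus 3 SD, cut at about 30% in these data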
Target sequence (Q17339 whole entry, looked up): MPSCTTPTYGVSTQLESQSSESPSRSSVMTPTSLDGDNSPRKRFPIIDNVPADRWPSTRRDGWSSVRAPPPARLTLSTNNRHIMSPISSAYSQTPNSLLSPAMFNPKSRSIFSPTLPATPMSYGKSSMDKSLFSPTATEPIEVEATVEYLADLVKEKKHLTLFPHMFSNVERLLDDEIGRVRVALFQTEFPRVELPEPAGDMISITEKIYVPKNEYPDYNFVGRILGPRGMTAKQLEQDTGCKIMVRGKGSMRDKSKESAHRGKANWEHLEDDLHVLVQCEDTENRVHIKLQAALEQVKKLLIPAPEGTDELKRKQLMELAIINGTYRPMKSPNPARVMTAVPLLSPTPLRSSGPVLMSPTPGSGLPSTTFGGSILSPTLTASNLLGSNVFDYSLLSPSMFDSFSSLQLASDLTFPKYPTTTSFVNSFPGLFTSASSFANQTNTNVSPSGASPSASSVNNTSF
MCL1-BIM inh = inhibitors of MCL1 binding to BIM-BH3, primary screen, biochemical, fluorescence polarization | Induced myeloid leukemia cell differentiation protein Mcl-1 (Homo sapiens), Q07820 | GST-MCL1 / FITC-Bim-BH3 fluorescence polarization | inhibition, % at 10.9 µM | actives 0.68% (n = 320,000);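 active = inhibition above the mean inhibition of all tested compounds plus 3 SD, set per campaign, cut at about 40% in these data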;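 also: higher means more loss of mP so more displacement of Bim peptide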
E coli Lon inh = inhibitors of E. coli Lon protease, primary screen, biochemical, fluorescence polarization; inhibition, % at 7.94 µM; AID 602123, 2011; actives 0.42% (n = 360,000); purified E. coli Lon protease; in the data active = inhibition above about 13%, passing the limit was not always enough
Bcl-xL primary = inhibitors of human Bcl-xL, primary screen, biochemical, fluorescence polarization, HTS. Bcl-2-like protein 1 (Homo sapiens), Q07817. actives 0.7% (n = 320,000). inhibition, % at 10.9 µM. GST-Bcl-xL / FITC-Bim BH3 peptide fluorescence polarization;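 active = inhibition above the mean of all tested compounds plus 3 SD, cutoff set per campaign, cut at about 30% in these data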;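 also: inhibitors lower millipolarization by displacing the labeled peptide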
Target sequence (Q07817 whole entry, looked up): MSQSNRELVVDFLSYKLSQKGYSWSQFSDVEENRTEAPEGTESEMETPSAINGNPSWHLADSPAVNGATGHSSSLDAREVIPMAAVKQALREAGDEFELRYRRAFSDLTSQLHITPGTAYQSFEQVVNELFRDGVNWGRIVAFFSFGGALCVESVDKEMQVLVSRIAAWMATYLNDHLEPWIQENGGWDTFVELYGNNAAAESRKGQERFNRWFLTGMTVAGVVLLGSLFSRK
EBV gp42 inh = Epstein-Barr virus gp42 inhibitors, primary screen, biochemical, uHTS, fluorescence polarization; actives 0.42% (n = 220,000); inhibition, % (tested at 21.74 µM); Fluorescence polarization binding assay, mP read-out; in the data active = inhibition above about 50%
Bcl-xL conf = Bcl-xL inhibitors blocking Bim BH3 binding, confirmation, counter-screen for MCL1 inhibitor project, biochemical, fluorescence polarization. inhibition, % at 10.9 µM. actives 54% (n = 1,700). shares compounds with MCL1-BIM inh. GST-Bcl-xL / FITC-Bim BH3 peptide FP binding. AID 2166, 2009;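 active = inhibition above a cutoff equal to the mean inhibition of all tested compounds plus 3 SD, cut at about 30% in these data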
MCL1 BIM confirm = inhibitors of MCL1 binding to BIM-BH3, confirmation, biochemical, fluorescence polarization, triplicate; shares compounds with MCL1-BIM inh; actives 61% (n = 1,700); inhibition, % at 10.9 µM; AID 2168, 2009; GST-MCL1 / FITC-Bim-BH3 fluorescence polarization;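 active = inhibition above the average of all tested compounds plus 3 SD, cut at about 40% in these data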
Large screens that a line does not name were inactive (follow-up assays come after a bar, where shown).

CCN(CC)c1ccc2cc(C(C)=O)c(=O)oc2c1	none
O=C(COC(=O)c1cccc(NS(=O)(=O)c2ccc(F)c(F)c2)c1)NC(=O)NC1CCCC1	none
O=C(/C=C/c1ccco1)NC(=S)Nc1ccc(C(=O)O)cc1	MEX-5 binding -32.2, MCL1-BIM inh 66.7, Bcl-xL primary 34.4 (no result: EBV gp42 inh) | Bcl-xL conf inactive | MCL1 BIM confirm inactive
CC(C)c1cc(Nc2cccc(O)c2)cc(C(C)C)c1O	GLD-1 RNA inh 148.2, MCL1-BIM inh 146.4, Bcl-xL primary 139.9 (no result: E coli Lon inh, EBV gp42 inh) | Bcl-xL conf inactive | MCL1 BIM confirm inactive
CN1CC=C2C(C#N)=C(N)C(C#N)(C#N)C(c3cccc(Cl)c3Cl)C2C1 (centres undefined)	MEX-5 binding -29.2, GLD-1 RNA inh 68.5, MCL1-BIM inh 87.6, Bcl-xL primary 83.4, EBV gp42 inh 86.5 | Bcl-xL conf 56.2 | MCL1 BIM confirm 60.6
On1ccccc1=S	MCL1-BIM inh 67.5 (no result: MEX-5 binding, EBV gp42 inh) | Bcl-xL conf inactive | MCL1 BIM confirm inactive
COc1ccc(NC(=O)CSc2nnc(-c3ccco3)c(-c3ccco3)n2)cc1OC	none (no result: EBV gp42 inh)
CN(C)c1ccc(/C=N/N(CCO)C2=NS(=O)(=O)c3ccccc32)cc1	GLD-1 RNA inh 35.8, MCL1-BIM inh 140.2, Bcl-xL primary active (no result: EBV gp42 inh) | Bcl-xL conf active | MCL1 BIM confirm active
CC1=CC(=Nc2c(C)n(C)n(-c3ccccc3)c2=O)C=CC1=O	GLD-1 RNA inh 75.6, MCL1-BIM inh 126.2, Bcl-xL primary 125.3 (no result: E coli Lon inh) | Bcl-xL conf inactive | MCL1 BIM confirm inactive
COc1cccc(C(=O)N2CCN(C(=O)C3CC3)CC2)c1	none (no result: GLD-1 RNA inh, MCL1-BIM inh, Bcl-xL primary, EBV gp42 inh)
COc1ccccc1-n1c(C)c2c(OC)cccc(=O)c2c1C	MCL1-BIM inh 40.4, Bcl-xL primary 39.4 | Bcl-xL conf inactive | MCL1 BIM confirm inactive
CC(=O)C1=C(c2ccccc2)NC(=O)NC1c1ccc(O)c(O)c1 (centres undefined)	MEX-5 binding -28.8, MCL1-BIM inh 81.2 | Bcl-xL conf inactive | MCL1 BIM confirm inactive
O=C(/C=C/c1ccco1)N(c1ccccn1)c1ccccn1	MCL1-BIM inh 56.5 | Bcl-xL conf inactive | MCL1 BIM confirm 52.7
O=C(CSc1nnc(-c2ccccc2F)n1C1CC1)Nc1cccnc1Cl	none
COc1ccc(Cl)cc1CN1CCN(c2nc(C)cc(C)c2C#N)CC1	MCL1-BIM inh 85.2, Bcl-xL primary 78.0 | Bcl-xL conf 57.2 | MCL1 BIM confirm 81.8
COc1cccc(OC)c1NC(=O)CN(C)S(=O)(=O)c1ccc2c(c1)OCCO2	none (no result: EBV gp42 inh)
O=C(N/N=C/c1cccc(F)c1)c1cc(-c2ccco2)nc2ccccc12	MCL1-BIM inh 73.6, EBV gp42 inh 65.7 | Bcl-xL conf inactive | MCL1 BIM confirm 63.6
CSc1nnc(-c2ccco2)c(-c2ccco2)n1	MCL1-BIM inh 42.5 | Bcl-xL conf inactive | MCL1 BIM confirm 55.6
CC1(C)SC2c3ccccc3C(=O)N2[C@@H]1C(=O)O (some centres undefined)	none (no result: EBV gp42 inh)
COc1ccccc1CNC(=O)COC(=O)c1cc(-c2ccco2)nc2ccccc12	MCL1-BIM inh 71.8 | Bcl-xL conf 34.5 | MCL1 BIM confirm 71.0
CC(=O)C1=C(c2ccccc2)NC(=S)NC1c1ccc(O)c(O)c1 (centres undefined)	none
O=c1[nH]c2ccccc2nc1/C=C(\O)c1cccs1	MCL1-BIM inh 100.5, Bcl-xL primary 81.3 | Bcl-xL conf 87.6 | MCL1 BIM confirm 91.3
O=C(CCCN1C(=O)/C(=C/c2ccco2)SC1=S)Nc1cccc(C(=O)O)c1	MCL1-BIM inh 60.1 | Bcl-xL conf inactive | MCL1 BIM confirm inactive
O=C(CCc1ccc(S(=O)(=O)N2CCOCC2)cc1)N/N=C/c1ccc(O)c(O)c1O	MCL1-BIM inh 46.2 | Bcl-xL conf inactive | MCL1 BIM confirm 58.7
CCOC(=O)CN1C(=O)S/C(=C/c2ccc(OC)c([N+](=O)[O-])c2)C1=O	none
CC12CN(C(=O)c3cccc([N+](=O)[O-])c3)C3(C#N)CC1CCC23C (centres undefined)	none (no result: GLD-1 RNA inh, MCL1-BIM inh, Bcl-xL primary, EBV gp42 inh)
COc1ccccc1CNc1nc(Nc2ccccc2-n2cccn2)c2sccc2n1	none (no result: MEX-5 binding, GLD-1 RNA inh, MCL1-BIM inh, Bcl-xL primary, EBV gp42 inh)
COC(=O)CCCCC1SCC(NC(=O)OC)C1NC(=O)OC (centres undefined)	MCL1-BIM inh 48.7 | Bcl-xL conf inactive | MCL1 BIM confirm inactive
O=C(CNC(=O)c1ccccc1F)NCC(c1cccs1)N1CCOCC1 (centres undefined)	none (no result: MEX-5 binding, EBV gp42 inh)
Brc1ccc(C2Nc3cccc4cccc(c34)N2)o1	MCL1-BIM inh 54.5, Bcl-xL primary 50.8 | Bcl-xL conf inactive | MCL1 BIM confirm inactive
Cc1c(C(=O)c2ccc(F)cc2F)c2ccccn2c1CCC#N	GLD-1 RNA inh 90.1, MCL1-BIM inh 116.7, Bcl-xL primary 100.5 (no result: EBV gp42 inh) | Bcl-xL conf inactive | MCL1 BIM confirm inactive
Cc1cccc(NC(=O)CNC(=O)CCc2nc3sc4c(c3c(=O)[nH]2)CCCC4)c1C	MCL1-BIM inh 43.0 (no result: EBV gp42 inh) | Bcl-xL conf 34.3 | MCL1 BIM confirm 67.3
Cc1ccc(-n2c(SCC(=O)N(C)C)nnc2-c2ccco2)cc1	none (no result: EBV gp42 inh)
O=[N+]([O-])c1ccc(-n2cc(-c3ccccc3)nn2)cc1	none (no result: EBV gp42 inh)
CCCCN(C(=O)c1cccc(-n2cccc2)c1)c1c(N)n(Cc2ccccc2)c(=O)[nH]c1=O	MCL1-BIM inh 77.9 (no result: EBV gp42 inh) | Bcl-xL conf inactive | MCL1 BIM confirm inactive
CCOC(=O)C1Nc2ccc(Br)cc2C2C=CCC12 (centres undefined)	MCL1-BIM inh 44.3 (no result: EBV gp42 inh) | Bcl-xL conf inactive | MCL1 BIM confirm inactive
O=C(CNCc1ccccc1)Nc1ccc(F)cc1	MCL1-BIM inh 42.7 | Bcl-xL conf inactive | MCL1 BIM confirm inactive
CN1C(=O)CC2(C)C1=CCc1scnc12 (centres undefined)	none (no result: MEX-5 binding, GLD-1 RNA inh, MCL1-BIM inh, Bcl-xL primary, EBV gp42 inh)
N#CC1=C(N)C(C#N)(C#N)[C@H](c2ccoc2)[C@H]2CN(Cc3ccccc3)CC=C12	MEX-5 binding -46.2, GLD-1 RNA inh 74.8, MCL1-BIM inh 125.2, Bcl-xL primary 114.1, EBV gp42 inh 90.1 | Bcl-xL conf 106.2 | MCL1 BIM confirm 119.8
CCC1(c2ccc(F)cc2)NC(=O)N(CC(=O)N2CCN(S(=O)(=O)c3ccc(C)cc3C)CC2)C1=O (centres undefined)	none (no result: MEX-5 binding, GLD-1 RNA inh, MCL1-BIM inh, Bcl-xL primary, EBV gp42 inh)
